# Test results published in the supplement of paper PMC8728848.
# The sample as a whole holds a higher share of the strongest signals than the screen did.
# B1: PpFlo1 (Pichia pastoris) (protein)
# chain: MGSSHHHHHHSSGLVPRGSHMQESGDGDISDSAYACDIDATRYDGFNATIYEFQPGDGRLTRDPVFMSTGYLNRTQLHSITGVTDPGFSIYTPGVPTTTLYGIPNVNWENLLLELKGYFRAEVSGDYGLSLRNIDDSAILFFGKETAFQCCNENSISNEASTDYSLFTIFRQEGDETTNLDSFTYTQYLEAGKYYPVRTFFVNIERHAVFNFTMTLPDGTELTDFHNYIYQFGALDEEQCQA
# What was measured:
# Assay in all cases: glycan array binding signal (z-score within array); higher = stronger binding
# Conditions in all cases: glycan notation: IUPAC condensed, linker removed
# [1] = molecular target: Fuc(a1-2)Gal(b1-3)GalNAc(b1-3)Gal
# In short: (§1)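 Arrays were curated from the Consortium for Functional Glycomics database, 3228 in total, and kept only where the protein sequence was available. Binding is expressed as a within-array Z-score. This score was averaged across arrays of the same protein sequence at different concentrations or buffers and across linkers, and negative values can be read as non-binding.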
# [2] = molecular target: Fuc(a1-2)Gal(b1-4)Glc6S
# In short: as §1
# [3] = molecular target: Fuc(a1-2)Gal(b1-4)GlcNAc(b1-3)GalNAc
# In short: as §1
# [4] = molecular target: Fuc(a1-2)Gal(b1-4)[Fuc(a1-3)]GlcNAc(b1-2)Man(a1-3)[Fuc(a1-2)Gal(b1-4)[Fuc(a1-3)]GlcNAc(b1-2)Man(a1-6)]Man(b1-4)GlcNAc(b1-4)[Fuc(a1-6)]GlcNAc
# In short: as §1
# [5] = molecular target: Fuc(a1-2)Gal(b1-4)[Fuc(a1-3)]GlcNAc(b1-3)Gal(b1-4)[Fuc(a1-3)]GlcNAc(b1-3)Gal(b1-4)[Fuc(a1-3)]GlcNAc
# In short: as §1
# [6] = molecular target: Fuc(a1-2)Gal(b1-4)[Fuc(a1-3)]GlcNAc(b1-3)[Neu5Ac(a2-6)Gal(b1-4)GlcNAc(b1-6)]Gal(b1-4)Glc
# In short: as §1
# [7] = molecular target: Fuc(a1-2)[Gal(a1-3)]Gal(b1-4)GlcNAc(b1-6)GalNAc
# In short: as §1
# [8] = molecular target: Fuc(a1-2)[Gal(a1-3)]Gal(b1-4)[Fuc(a1-3)]GlcNAc(b1-3)GalNAc
# In short: as §1
# [9] = molecular target: Fuc(a1-2)[GalNAc(a1-3)]Gal(b1-3)GalNAc(b1-3)Gal(a1-4)Gal(b1-4)Glc
# In short: as §1
# [10] = molecular target: Fuc(a1-2)[GalNAc(a1-3)]Gal(b1-3)GlcNAc(b1-3)GalNAc
# In short: as §1
# [11] = molecular target: Fuc(a1-2)[GalNAc(a1-3)]Gal(b1-4)GlcNAc(b1-2)Man(a1-3)[Fuc(a1-2)[GalNAc(a1-3)]Gal(b1-4)GlcNAc(b1-2)Man(a1-6)]Man(b1-4)GlcNAc(b1-4)GlcNAc
# In short: as §1
# [12] = molecular target: Fuc(a1-2)[GalNAc(a1-3)]Gal(b1-4)[Fuc(a1-3)]GlcNAc(b1-3)GalNAc
# In short: as §1
# [13] = molecular target: Fuc(a1-3)[Gal(b1-4)]GlcNAc(b1-6)[Neu5Ac(a2-3)Gal(b1-3)]GalNAc
# In short: as §1
# [14] = molecular target: Gal(a1-4)Gal(b1-4)GlcNAc(b1-3)Gal(b1-4)Glc
# In short: as §1
# [15] = molecular target: Gal(b1-3)Gal
# In short: as §1
# [16] = molecular target: Gal(b1-3)GalNAc(a1-3)[Fuc(a1-2)]Gal(b1-4)Glc
# In short: as §1
# [17] = molecular target: Gal(b1-3)GalNAc(b1-4)Gal(b1-4)Glc
# In short: as §1
# [18] = molecular target: Gal(b1-3)GlcNAc(a1-3)Gal(b1-4)GlcNAc
# In short: as §1
# [19] = molecular target: Gal(b1-3)[Neu5Ac(a2-6)]GlcNAc(b1-4)Gal(b1-4)Glc
# In short: as §1
# [20] = molecular target: Gal(b1-4)GlcNAc(b1-2)Man(a1-3)[Gal(b1-4)GlcNAc(b1-2)Man(a1-6)]Man(b1-4)GlcNAc(b1-4)[Fuc(a1-6)]GlcNAc
# In short: as §1
# [21] = molecular target: Gal(b1-4)GlcNAc(b1-2)Man(a1-3)[Gal(b1-4)GlcNAc(b1-2)Man(a1-6)][Gal(b1-4)GlcNAc(b1-4)]Man(b1-4)GlcNAc(b1-4)[Fuc(a1-6)]GlcNAc
# In short: as §1
# [22] = molecular target: Gal(b1-4)GlcNAc(b1-2)Man(a1-3)[GlcNAc(b1-4)][Gal(b1-4)GlcNAc(b1-2)Man(a1-6)]Man(b1-4)GlcNAc(b1-4)GlcNAc
# In short: as §1
# [23] = molecular target: Gal(b1-4)GlcNAc(b1-2)Man(a1-3)[Man(a1-6)]Man(b1-4)GlcNAc(b1-4)GlcNAc
# In short: as §1
# [24] = molecular target: Gal(b1-4)GlcNAc(b1-2)[Gal(b1-4)GlcNAc(b1-4)]Man(a1-3)[GlcNAc(b1-4)][Gal(b1-4)GlcNAc(b1-2)Man(a1-6)]Man(b1-4)GlcNAc(b1-4)GlcNAc
# In short: as §1
# [25] = molecular target: Gal(b1-4)GlcNAc(b1-3)Gal(b1-4)GlcNAc(b1-3)[Gal(b1-4)GlcNAc(b1-3)Gal(b1-4)GlcNAc(b1-6)]GalNAc
# In short: as §1
# [26] = molecular target: Gal3S6S(b1-4)GlcNAc6S
# In short: as §1
# [27] = molecular target: Gal6S(b1-3)GlcNAc6S
# In short: as §1
# [28] = molecular target: Gal6S(b1-4)GlcNAc6S
# In short: as §1
# [29] = molecular target: GalNAc(a1-3)GalNAc(b1-3)Gal(a1-4)Gal(b1-4)Glc
# In short: as §1
# [30] = molecular target: GalNAc(b1-4)GlcNAc(b1-2)Man
# In short: as §1
binder,measurement,setting,value
B1,glycan array binding signal (z-score),[1],-0.068
same,glycan array binding signal (z-score),[2],-0.627
same,glycan array binding signal (z-score),[3],9.01
same,glycan array binding signal (z-score),[4],0.805
same,glycan array binding signal (z-score),[5],0.218
same,glycan array binding signal (z-score),[6],-0.279
same,glycan array binding signal (z-score),[7],-0.228
same,glycan array binding signal (z-score),[8],1.04
same,glycan array binding signal (z-score),[9],-0.244
same,glycan array binding signal (z-score),[10],3.23
same,glycan array binding signal (z-score),[11],2.04
same,glycan array binding signal (z-score),[12],7.08
same,glycan array binding signal (z-score),[13],3.09
same,glycan array binding signal (z-score),[14],-0.25
same,glycan array binding signal (z-score),[15],0.345
same,glycan array binding signal (z-score),[16],-0.55
same,glycan array binding signal (z-score),[17],3.27
same,glycan array binding signal (z-score),[18],-0.388
same,glycan array binding signal (z-score),[19],0.298
same,glycan array binding signal (z-score),[20],-0.323
same,glycan array binding signal (z-score),[21],0.235
same,glycan array binding signal (z-score),[22],-0.214
same,glycan array binding signal (z-score),[23],1.6
same,glycan array binding signal (z-score),[24],-0.266
same,glycan array binding signal (z-score),[25],0.345
same,glycan array binding signal (z-score),[26],1.38
same,glycan array binding signal (z-score),[27],2.66
same,glycan array binding signal (z-score),[28],1.66
same,glycan array binding signal (z-score),[29],-0.647
same,glycan array binding signal (z-score),[30],-0.267
